Assay outcomes from PubChem BioAssay.
An excerpt weighted towards active compounds, which were near 13% of everything screened.
FMDV inh – antivirals against foot and mouth disease virus; AID 1159524; Potency, µM (top dose mostly 57.9 µM), for the others: at the top dose activity change, negative = inhibition, usual class: inhibitors; FMDV antiviral cell-based qHTS; hit rate 1.2% among 410,000; calls by dose curve; tested in HEK293T cells; further: read-out not given here; potency means the concentration at half of the fitted maximal effect; on the % scale 0 is the no-effect control and ±100 the full control effect; nearly all actives have a fitted effect of over 45% in size
Shiga inhibitor – blocks Shiga toxin action in Vero cells; Vero cells, Shiga toxin protein synthesis inhibition reporter; AID 2315; hit rate 9.2% among 290,000; inhibition, % at 38.7 µM; in the data active means inhibition mostly above about 28%, no sharp cut-off; inactive means mostly below about 43%; further: 0% is about no effect
LASV entry inh – inhibitors of Lassa virus binding or cell entry | Lassa virus pseudotype entry inhibition, cell reporter | Potency, µM (top dose mostly 37.9 µM), inactives show at the top dose activity change, negative = inhibition, hits mostly inhibitors | hit rate 1.2% among 300,000; calls by dose curve; tested in HEK293 cells; further: potency means the concentration at half of the fitted maximal effect; on the % scale 0 is the no-effect control and ±100 the full control effect; nearly all actives have a fitted effect of over 50% in size
CHX counter – affects cycloheximide protein synthesis inhibition readout, counter-screen; hit rate 12% among 300,000; max response, %; AID 2314; cell reporter, cycloheximide protein synthesis inhibition counterscreen; in the data active means max response mostly above about 13%, no sharp cut-off; inactive means mostly below about 14%; further: read at 38.3 µM for the half of the compounds with a filed dose; 0% is about no effect
HCV inhibitor – blocks hepatitis C virus. AID 651820. Potency, µM (doses to about 41.8 µM), without a hit: top-dose activity change, negative = inhibition, most hits filed as inhibitors. Huh7.5.1 HCVcc-Cre infection, luciferase reporter, 44 h. hit rate 3.4% among 340,000; active means well fitted inhibition curve with a large enough effect; inconclusive means small, poorly fitted or top-dose-only effect, or another doubt; inactive means no such curve, though single readings can be large or run the other way; further: potency means the concentration at half of the fitted maximal effect; on the % scale 0 is the no-effect control and ±100 the full control effect
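A cell-based infection assay in which seeded cells (1,000 per well) receive test compound after 4 h, are inoculated with HCVcc-Cre at approximately 0.5 moi, and are incubated 44 h before luminescence detection.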
MARV entry inh – Marburg virus entry inhibition | Marburg virus pseudotyped entry inhibition, cell reporter | AID 540276 | hit rate 1.8% among 300,000 | Potency, µM (series often up to 37.8 µM), for inactives: at the top dose activity change, negative = inhibition, actives largely listed as inhibitors; calls by dose curve; tested in HEK293 cells; further: potency means the concentration at half of the fitted maximal effect; on the % scale 0 is the no-effect control and ±100 the full control effect
Numbers without * were called inactive; [ ] = dose if it differs, or a comment.

COc1ccc(CNC(=O)C2COc3ccccc3O2)c(OC)c1 (stereo unspecified) was read as FMDV inh 53.4%, Shiga inhibitor 103.1*, CHX counter 30.5* and HCV inhibitor -5.9%.
`COc1ccc2[nH]cc(C(=O)CCl)c2c1` gave FMDV inh 28.2µM*, Shiga inhibitor -6.5, CHX counter -6.6 and HCV inhibitor inconclusive.
For CC1CCc2c(sc3nc(CN4CCOCC4)nc(Sc4ccccc4)c23)C1 (stereo unspecified) the results were FMDV inh -2.2%, Shiga inhibitor -13.3, LASV entry inh 13.2%, CHX counter -2.6, HCV inhibitor -13.1% and MARV entry inh inconclusive.
`O=C(CN1CCC(C(=O)c2cccc(Cl)c2)CC1)Nc1cccc(C(=O)O)c1` gave FMDV inh 10.8%, Shiga inhibitor -5.6, LASV entry inh 1.4%, CHX counter 0.2, HCV inhibitor -4.0% and MARV entry inh inconclusive.
`CCN(CC)C(=O)c1ccc(NC(=O)c2cccc(F)c2)cc1` gave FMDV inh 50.1%, Shiga inhibitor 72.1, LASV entry inh 11.3%, CHX counter 35.4*, HCV inhibitor 1.5% and MARV entry inh 3.5%.
For CCOc1ncccc1C(=O)OCc1ccc(C(=O)OC)cc1 the results were FMDV inh 13.8%, Shiga inhibitor 97.7*, LASV entry inh -18.2%, CHX counter 81.4*, HCV inhibitor inconclusive and MARV entry inh inconclusive.
Screening Cc1cccc(-c2nnc(SCC(=O)NC3CCCC3)o2)c1 returned FMDV inh -3.6%, Shiga inhibitor 25.9, LASV entry inh 10.0%[46.1 µM], CHX counter -3.3, HCV inhibitor 9.8% and MARV entry inh inconclusive.
Screening COc1ccc(CCNC(=O)C2CC(c3ccccc3[N+](=O)[O-])=NO2)cc1 (stereo unspecified) returned FMDV inh 68.5%, Shiga inhibitor 51.6, CHX counter 48.8* and HCV inhibitor -12.5%.
Screening CCn1c2ccccc2c2cc(/C=N/n3cnnc3)ccc21 returned Shiga inhibitor -16.7, LASV entry inh -14.5%, CHX counter -1.6, HCV inhibitor 7.94µM* and MARV entry inh inconclusive.
CC1CC(C)CN(S(=O)(=O)c2ccc(NN)nc2)C1 (stereo unspecified) was read as FMDV inh 8.4%, Shiga inhibitor 10.0, LASV entry inh -5.3%, CHX counter -1.4, HCV inhibitor -7.0% and MARV entry inh inconclusive.
COc1ccc(NC(=O)Nc2ccc3nccnc3c2)cc1 was read as FMDV inh -29.2%, Shiga inhibitor 79.8, LASV entry inh -15.4%, CHX counter 22.4*, HCV inhibitor -10.3% and MARV entry inh inconclusive.
CCOC(=O)CNC(=O)c1sc2nc(C)cc(C)c2c1N was read as FMDV inh 29.8%, Shiga inhibitor 45.7, LASV entry inh inconclusive, CHX counter 15.9, HCV inhibitor 9.1% and MARV entry inh 7.1%.
For C=CCN=C1S/C(=C/c2ccc([N+](=O)[O-])cc2)C(=O)N1CC=C the results were FMDV inh 4.2%, Shiga inhibitor -2.5, LASV entry inh -5.0%, CHX counter -0.8, HCV inhibitor -10.6% and MARV entry inh -4.8%[46.1 µM].
Screening Cc1ccc(-c2c(CN3CCN(c4cc(C)ccc4C)CC3)csc2C)cc1 returned FMDV inh 0.0% and LASV entry inh 12.8%[46.1 µM].
For Cc1cccc(N2CCN(C(=O)CSc3nc4ccccc4nc3N3CC(C)OC(C)C3)CC2)c1C (stereo unspecified) the results were FMDV inh inconclusive, Shiga inhibitor -9.4, LASV entry inh inconclusive, CHX counter -0.7, HCV inhibitor 6.31µM* and MARV entry inh inconclusive.
For CC(=O)c1cccc(NC(=S)NC(=O)c2ccc(C)cc2)c1 the results were FMDV inh 50.0%, Shiga inhibitor 87.7*, LASV entry inh inconclusive, CHX counter 39.9*, HCV inhibitor -22.4% and MARV entry inh -17.6%[46.1 µM].
`O=C(CSc1cn[nH]n1)Nc1nc2ccccc2s1` gave FMDV inh 53.3%, Shiga inhibitor 53.4*, CHX counter 26.9*, HCV inhibitor -20.4% and MARV entry inh -17.6%[46.1 µM].
COc1ccc(NC(=O)CSc2nccn2C)c([N+](=O)[O-])c1 was read as FMDV inh 35.0%, Shiga inhibitor 60.4*, LASV entry inh 0.3%, CHX counter 23.2*, HCV inhibitor 25.1% and MARV entry inh 23.8%[46.1 µM].
Cc1cnc(C(=O)Nc2ccc(-n3cnnn3)cc2)cn1 was read as FMDV inh 41.3%, Shiga inhibitor 8.5, LASV entry inh 13.7%, CHX counter -2.3, HCV inhibitor 0.8% and MARV entry inh 4.1%.
Cc1ccc(C(C)C)c(OCC(=O)Nc2ccc(N3CCN(S(C)(=O)=O)CC3)cc2)c1 was read as FMDV inh -10.3%, Shiga inhibitor -7.6, LASV entry inh 13.9%, CHX counter -2.2, HCV inhibitor -19.0% and MARV entry inh -17.4%.
For CC(C)C(=O)N1CCN(c2nc3ccc(Cl)cc3s2)CC1 the results were FMDV inh 5.7%, Shiga inhibitor 62.4*, CHX counter 35.9* and HCV inhibitor inconclusive.
COc1cccc(OCc2cc(C(=O)NC3CCOCC3)no2)c1 was read as FMDV inh 35.7%, Shiga inhibitor 81.8*, CHX counter 45.9* and HCV inhibitor 1.8%.
`COc1cccc(-n2ncc3c(NN=Cc4ccncc4)ncnc32)c1` gave LASV entry inh 16.6%.
For Cc1cc(C)n(C(=O)CCC2COc3ccccc3O2)n1 (stereo unspecified) the results were FMDV inh -4.2%, Shiga inhibitor 35.3, LASV entry inh 10.4%, CHX counter 10.6*, HCV inhibitor -8.6% and MARV entry inh inconclusive.
CN1C(=O)C(O)(CC(=O)/C=C/c2ccco2)c2cc(Br)ccc21 (stereo unspecified) was read as FMDV inh -4.4%, Shiga inhibitor -11.4, LASV entry inh inconclusive, CHX counter -2.7, HCV inhibitor 11.2µM* and MARV entry inh inconclusive.
`O=C(CNc1ccccc1Cl)N/N=C1\CCCc2ccccc21` gave FMDV inh -13.2%, Shiga inhibitor -12.6, CHX counter 2.5 and HCV inhibitor 3.8%.
For O=C(/C=C/c1ccc([N+](=O)[O-])cc1)NCc1ccccn1 the results were FMDV inh -16.1%, Shiga inhibitor -4.0, LASV entry inh 11.0%, CHX counter -1.3, HCV inhibitor 21.4% and MARV entry inh 23.8%.
For CCOC(=O)c1c(C)oc2ccc(N(C(=O)c3ccncc3)S(=O)(=O)c3ccc(F)cc3C)cc12 the results were FMDV inh -3.0%, LASV entry inh inconclusive and MARV entry inh inconclusive.
For CC(=O)Nc1ccc(S(=O)(=O)Nc2cccc(-c3csc(C)n3)c2)cc1 the results were FMDV inh 8.3%, Shiga inhibitor 8.4, LASV entry inh -20.2%[46.1 µM], CHX counter -2.5, HCV inhibitor inconclusive and MARV entry inh inconclusive.
Screening O=C(CSc1nccn1Cc1ccco1)Nc1ccc(F)cc1 returned FMDV inh 18.8%, Shiga inhibitor 27.0, LASV entry inh 7.3%, CHX counter 19.7 and MARV entry inh inconclusive.
